Source: PubChem (University of Kansas High Throughput Screening Laboratory)
mHTT CaM bind – mutant huntingtin-calmodulin interaction inhibitors – biochemical, AlphaScreen, primary screen; P42858; AlphaScreen His-mHTT/GST-CaM binding, luminescence; inhibition, % at 15 µM; actives 3.6% (n = 190,000); AID 1671202, 2021;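 also: 0% = both proteins with DMSO and 100% = one protein alone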
Pf apPOL block – Pf-apPOL inhibitors, biochemical, fluorescence | inhibition, % at 10 µM | Recombinant Pf-apPOL, molecular beacon fluorescence, 1.5 h | actives 0.25% (n = 210,000) | Plasmodium falciparum apicoplast DNA polymerase (apPOL)
* = called active by the depositor; · = not tested or not shown; ! = a repeat was not active. Shown is part of a subset that was picked to be rich in hits. Rule as the data show it: active = inhibition above about 50%; inactive = the rest.

SMILES	mHTT CaM bind	Pf apPOL block
O=c1c2cn[nH]c2nc(SCc2cccc([N+](=O)[O-])c2)n1-c1ccc(Cl)cc1	33.0	-4.7
CC1=NN(c2ccc(F)cc2)C(=O)/C1=C/c1ccc(N(C)C)cc1	10.0	-2.4
O=[N+]([O-])/C=C/c1ccc(-c2ccc(Br)cc2)o1	51.1*	-2.7
Cc1cc2n(c1)CCn1c(C)ccc1-2	92.9*	41.9
Cc1ccc2cccc(SCC(=O)Nc3ccc(F)cc3)c2n1	-1.3	-14.3
CCOc1ccc(C=C2C(=O)c3ccccc3C2=O)cc1OC	11.0	-4.2
COc1cc(CNC(=O)C2c3ccccc3CC(=O)N2Cc2ccccc2)cc(OC)c1 (stereo unspecified)	10.5	-0.9
CCc1ccc(CNC(=O)C2CCN(c3cncnc3N3CCCC3)CC2)cc1	6.9	1.4
O=C(C=Cc1ccc(F)cc1)c1cc(Br)ccc1O	8.6	1.7
Cc1nc(C(=O)N2CCN(Cc3ccc(C)c(C)c3)CC2)c(C)o1	5.9	-0.2
CCN1C(=O)Cc2cc(C(=O)N3CCN(c4ccccc4C)CC3)ccc21	68.0*	1.0
COc1cccc2sc(Nc3nc4ccc(S(C)(=O)=O)cc4s3)nc12	-36.4	-251.5
Cc1ccc(/C=C/C23NC(=O)CCN2c2ccccc2C3(C)C)cc1 (stereo unspecified)	55.0*	-3.9
Cc1ccc2n1CCn1cc(-c3ccc(Br)cc3)cc1-2	99.0*	-6.7
CN(CCc1ccccc1)c1cc2c(c3c1ccn3C)C1CCC2O1 (stereo unspecified)	99.3*	-1.7
N#CCSc1nc2ccccc2c2nc(-c3ccc([N+](=O)[O-])cc3)nn12	-4.0	1.1
O=C1CC(c2cccs2)CC2=C1C(c1coc3ccccc3c1=O)Nc1ccccc1N2 (stereo unspecified)	54.0*	-3.8
CCN(CC)c1ccc(CNC(=O)c2ccc3[nH]c4c(c3c2)CN(C(C)=O)CC4)cc1	69.1*	0.1
O=C1NC(c2ccc(O)cc2)Nc2sc3c(c21)CCCC3 (stereo unspecified)	57.0*	-0.8
CCN(CC)C(=NS(=O)(=O)c1ccc(C)cc1C)c1ccccc1	-1.0	-2.6
Cc1noc(C)c1S(=O)(=O)N1CCc2c(c(-c3nc(-c4ccccc4)no3)nn2C)C1	-3.2	-1.6
COc1cccc(CN2CCc3nc(N4CCCC4)ncc3C2)c1OC	88.3*	3.5
O=C(CN1C(=O)CCCc2ccccc21)NCCc1ccco1	0.8	-2.5
O=C(c1cc2cn(C3CC3)cc2s1)N1CCN(Cc2ccc3c(c2)OCO3)CC1	62.7*	-3.2
CC1=NN(c2ccccc2)C(=O)/C1=C/c1ccccc1F	32.0	-3.9
SMILES	mHTT CaM bind	Pf apPOL block
Cc1ccc(C)c(N2CCN(C(=O)c3cc(C)n4nccc4n3)CC2)c1	-6.5	-3.1
N#CC1=C(N)Oc2n[nH]c(-c3cccs3)c2C1c1ccc([N+](=O)[O-])s1 (stereo unspecified)	55.0*	-1.2
O=C(c1ccccc1F)N1CCCN(Cc2noc(-c3ccccc3)n2)CC1	-2.4	-6.9
O=C(c1ccc(F)cc1F)N1CCCC(c2ccnc(-c3ccccc3)n2)C1 (stereo unspecified)	12.3	-0.8
O=C(NCCc1c[nH]c2ccccc12)C(=O)NCCc1c[nH]c2ccccc12	1.0	3.5
COc1ccccc1C1CC(c2ccc(Br)cc2)=NN1C(=O)c1ccncc1 (stereo unspecified)	18.0	-4.7
CC(C)CNC(=O)C1CCc2sc(C(=O)N3CCOCC3)cc2C1 (stereo unspecified)	2.1	-7.4
COC(=O)c1ccc(C(=O)NCCN2CCN(C(=O)OC(C)(C)C)CC2)cc1	-9.5	-2.9
N#CC(=Cc1c(Cl)cccc1Cl)c1nc(-c2ccc(Cl)cc2)cs1	·	-4.1
CCOc1cc(CNc2ccccc2SC)ccc1O	32.2	3.4
CC(C)c1cccc(NC(=O)C2CCCN(c3nccnc3Oc3ccccc3)C2)c1 (stereo unspecified)	-3.0	1.8
Clc1ccc(-c2cn3nc(-c4ccccc4)sc3n2)cc1	3.0	-5.5
COc1ccc(-c2cc3ccc(OCCN4CC5CC(C4)c4cccc(=O)n4C5)cc3oc2=O)cc1 (stereo unspecified)	-30.4	-76.4
CCN1c2ccccc2C(=O)NC12CCN(C(=O)Nc1ccc(C)c(C)c1)CC2	3.7	-7.3
Cc1ccc(CN2CC34C=CC(O3)C(C(=O)NCc3ccccc3Cl)C4C2=O)cc1 (stereo unspecified)	28.1	-1.7
CCCn1ncc(N2CCC(C(=O)Nc3cc(C)ccc3OC)CC2)cc1=O	77.3*	-1.6
O=C(c1cccc(Cl)c1)N1CCC(n2c(-c3ccco3)nc3cccnc32)C1 (stereo unspecified)	50.8*	3.5
CCCS(=O)(=O)NCCc1csc(-c2ccc(OC)c(OC)c2)n1	3.1	-16.0
COc1ccc(-c2nc3cc(C(C)(C)C)ccc3o2)cc1O	61.2*	3.7
COc1ccc(C(=O)N2CC3CC(NC(=O)c4cccnc4)C2C3)cn1 (stereo unspecified)	4.8	-3.3
Cc1ccc(CN2CCCn3nc(C(=O)NCc4cccc(F)c4)cc3C2=O)cc1	-7.7	2.4
NC(=S)N1N=C(c2ccccc2)CC1c1ccccc1 (stereo unspecified)	7.5	·
CCOC(=O)CNC(=O)N1CC2CCCN2c2ccccc21 (stereo unspecified)	15.5	-3.0
CCc1ccc(-n2c(SCC(=O)Nc3ccc(OC)cc3OC)nc3[nH]ncc3c2=O)cc1	68.0*	-11.8
CCOc1ccc(C(=O)N2CCN=C2N2CCC(C)CC2)cc1	3.6	-5.9
SMILES	mHTT CaM bind	Pf apPOL block
COc1cc(/C=C2/NC(=O)N(Cc3ccc(Br)cc3)C2=O)cc(OC)c1O	55.0*	-5.0
CC(C)C(=O)N1CCc2c(c(C(=O)NCc3ccc4c(c3)OCO4)nn2C)C1	5.7	-13.6
COc1cc(C2C3=C(CCCC3=O)Nc3nc(-c4ccc(O)cc4)nn32)cc(OC)c1OC (stereo unspecified)	12.3	-2.0
Cc1nnc(N2C(=O)C(O)=C(C(=O)c3ccco3)C2c2ccc(Cl)cc2)s1 (stereo unspecified)	78.1*	-2.2
CN(C)c1ccc(Br)c2ccccc12	-7.2	·
Nc1ccc2nc(-c3ccc(-c4nc5ccc(N)cc5[nH]4)cc3)[nH]c2c1	35.0	68.3*
O=C(NCc1cccc(Cl)c1)C1CCN(c2cncnc2N2CCCC2)CC1	51.7*	-0.4
Nc1ccc2nc(-c3ccccc3-c3nc4ccc(N)cc4[nH]3)[nH]c2c1	41.0	0.7
COc1cc(Br)c(/C=C(\C#N)c2nc3ccccc3[nH]2)cc1OC	53.0*	-2.1
COc1ccc(C2CC(C(F)(F)F)n3nc(C(=O)Nc4cccnc4)cc3N2)cc1 (stereo unspecified)	14.0	54.7*
Cc1cc(/C=C2\NC(=O)NC2=O)c(C)n1-c1ccc(Cl)c(Cl)c1	100.0*	-2.9
N#Cc1c(N)nc(SCC(=O)c2ccc(Br)cc2)c(C#N)c1-c1ccccc1	-8.0	-12.2
CC1=C(C(=O)Nc2ccccc2)C(c2ccccn2)n2nnnc2N1 (stereo unspecified)	2.0	2.0
COc1ccc(CN2C(=O)CCC2(C)C(=O)NCc2ccccc2)c(OC)c1 (stereo unspecified)	1.4	-2.3
COc1ccccc1NCC(O)Cn1c(C)c(C)c2ccccc21 (stereo unspecified)	59.0*	-2.4
Cc1ccc(C(=O)Nc2ccc3c(N4CCOCC4)ncnc3c2)cc1	6.2	-4.8
